Read-outs that look alike come from different tables or passages of the source.
How the values were obtained:
[1] = tested on: AAK1; settings: n = 1
[2] = tested on: ABL1-nonphosphorylated; settings: concentration: 1 μM,replicates: in singlicate; n = 1
[3] = tested on: ABL1-phosphorylated; settings: concentration: 1 μM,replicates: in singlicate; n = 1
[4] = tested on: ABL2; settings: concentration: 1 μM,replicates: in singlicate; n = 1
[5] = tested on: ACVR1B; settings: concentration: 1 μM,replicates: in singlicate; n = 1
[6] = tested on: ACVR1; settings: concentration: 1 μM,replicates: in singlicate; n = 1
[7] = tested on: ACVR2A; settings: concentration: 1 μM,replicates: in singlicate; n = 1
[8] = tested on: ACVR2B; settings: concentration: 1 μM,replicates: in singlicate; n = 1
[9] = tested on: ACVRL1; settings: concentration: 1 μM,replicates: in singlicate; n = 1
[10] = tested on: T1, ADCK3; settings: concentration: 1 μM,replicates: in singlicate; n = 1
T1 construct: gene CABC1

[11] = tested on: ADCK4; settings: concentration: 1 μM,replicates: in singlicate; n = 1
[12] = tested on: AKT1; settings: concentration: 1 μM,replicates: in singlicate; n = 1
[13] = tested on: AKT2; settings: concentration: 1 μM,replicates: in singlicate; n = 1
[14] = tested on: AKT3; settings: concentration: 1 μM,replicates: in singlicate; n = 1
[15] = tested on: ALK; settings: concentration: 1 μM,replicates: in singlicate; n = 1
[16] = tested on: T2, AMPK-alpha1; settings: concentration: 1 μM,replicates: in singlicate; n = 1
T2 construct: gene PRKAA1

[17] = tested on: T3, AMPK-alpha2; settings: concentration: 1 μM,replicates: in singlicate; n = 1
T3 construct: gene PRKAA2

[18] = tested on: ANKK1; settings: concentration: 1 μM,replicates: in singlicate; n = 1
[19] = tested on: T4, ARK5; settings: concentration: 1 μM,replicates: in singlicate; n = 1
T4 construct: gene NUAK1

[20] = tested on: T5, ASK1; settings: concentration: 1 μM,replicates: in singlicate; n = 1
T5 construct: gene MAP3K5

[21] = concentration: 1 μM,replicates: in singlicate
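Note: KINOMEscan kinase panel screen.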

FC(F)(F)c1cc(Br)cc(Nc2nccc(-c3cnn4ncccc34)n2)c1 [GW810578]
%Inh [1, 21]: 32% | %Inh [2]: 0% | %Inh [3]: 0% | %Inh [4]: 0% | %Inh [5]: 6% | %Inh [6]: 15% | %Inh [7]: 13% | %Inh [8]: 2% | %Inh [9]: 25% | %Inh [10]: 10% | %Inh [11]: 27% | %Inh [12]: 6% | %Inh [13]: 6% | %Inh [14]: 20% | %Inh [15]: 0% | %Inh [16]: 24% | %Inh [17]: 16% | %Inh [18]: 27% | %Inh [19]: 40% | %Inh [20]: 0%

CC(C(=O)NC1CCN(c2ccnc(Nc3ccc(F)cc3)n2)C1)c1ccc(Cl)cc1 (centres unmarked) [GSK1379713]
%Inh [1, 21]: 14% | %Inh [2]: 0% | %Inh [3]: 0% | %Inh [4]: 9% | %Inh [5]: 0% | %Inh [6]: 0% | %Inh [7]: 0% | %Inh [8]: 0% | %Inh [9]: 0% | %Inh [10]: 0% | %Inh [11]: 13% | %Inh [12]: 0% | %Inh [13]: 0% | %Inh [14]: 0% | %Inh [15]: 5% | %Inh [16]: 10% | %Inh [17]: 0% | %Inh [18]: 4% | %Inh [19]: 0% | %Inh [20]: 0%

COc1cc2ncn(-c3cc(OCC4CCCCC4)c(C(N)=O)s3)c2cc1OC [GSK204559]
%Inh [1, 21]: 55% | %Inh [2]: 0% | %Inh [3]: 0% | %Inh [4]: 14% | %Inh [5]: 0% | %Inh [6]: 5% | %Inh [7]: 18% | %Inh [8]: 32% | %Inh [9]: 0% | %Inh [10]: 11% | %Inh [11]: 11% | %Inh [12]: 0% | %Inh [13]: 0% | %Inh [14]: 0% | %Inh [15]: 22% | %Inh [16]: 0% | %Inh [17]: 27% | %Inh [18]: 14% | %Inh [19]: 0% | %Inh [20]: 14%

O=c1[nH]cc(-c2ccc(O)cc2)c2sc(-c3ccncc3)cc12 [GSK1033723]
%Inh [1, 21]: 26% | %Inh [2]: 0% | %Inh [3]: 0% | %Inh [4]: 0% | %Inh [5]: 0% | %Inh [6]: 0% | %Inh [7]: 0% | %Inh [8]: 0% | %Inh [9]: 0% | %Inh [10]: 34% | %Inh [11]: 16% | %Inh [12]: 0% | %Inh [13]: 16% | %Inh [14]: 97.2% | %Inh [15]: 0% | %Inh [16]: 0% | %Inh [17]: 13% | %Inh [18]: 10% | %Inh [19]: 13% | %Inh [20]: 0%

O=C(Nc1ccccc1)c1cccc(Oc2ccc3nccn3n2)c1
%Inh [1, 21]: 1% | %Inh [2]: 12% | %Inh [3]: 0% | %Inh [4]: 3% | %Inh [5]: 5% | %Inh [6]: 6% | %Inh [7]: 0% | %Inh [8]: 5% | %Inh [9]: 2% | %Inh [10]: 19% | %Inh [11]: 0% | %Inh [12]: 11% | %Inh [13]: 0% | %Inh [14]: 0% | %Inh [15]: 0% | %Inh [16]: 5% | %Inh [17]: 7% | %Inh [18]: 2% | %Inh [19]: 0% | %Inh [20]: 0%

O=C(Nc1cccc(C(F)(F)F)c1)c1cccc(Oc2ccc3nccn3n2)c1
%Inh [1, 21]: 0% | %Inh [2]: 98.5% | %Inh [3]: 17% | %Inh [4]: 76% | %Inh [5]: 0% | %Inh [6]: 0% | %Inh [7]: 24% | %Inh [8]: 8% | %Inh [9]: 0% | %Inh [10]: 14% | %Inh [11]: 0% | %Inh [12]: 0% | %Inh [13]: 17% | %Inh [14]: 1% | %Inh [15]: 0% | %Inh [16]: 8% | %Inh [17]: 84% | %Inh [18]: 0% | %Inh [19]: 0% | %Inh [20]: 5%

CC(=O)Nc1nc2cnc(Nc3cc(NC(=O)c4cccc(CC(C)(C)C#N)c4)ccc3C)nc2s1
%Inh [1, 21]: 23% | %Inh [2]: 99.7% | %Inh [3]: 50% | %Inh [4]: 61% | %Inh [5]: 0% | %Inh [6]: 0% | %Inh [7]: 11% | %Inh [8]: 0% | %Inh [9]: 0% | %Inh [10]: 3% | %Inh [11]: 0% | %Inh [12]: 12% | %Inh [13]: 5% | %Inh [14]: 0% | %Inh [15]: 42% | %Inh [16]: 3% | %Inh [17]: 7% | %Inh [18]: 0% | %Inh [19]: 7% | %Inh [20]: 7%

COc1cccc(C2=C(Nc3cccc(Cl)c3)C(=O)NC2=O)c1 [SB-341556]
%Inh [1, 21]: 0% | %Inh [2]: 0% | %Inh [3]: 21% | %Inh [4]: 8% | %Inh [5]: 0% | %Inh [6]: 65% | %Inh [7]: 0% | %Inh [8]: 0% | %Inh [9]: 0% | %Inh [10]: 24% | %Inh [11]: 0% | %Inh [12]: 0% | %Inh [13]: 0% | %Inh [14]: 0% | %Inh [15]: 32% | %Inh [16]: 0% | %Inh [17]: 0% | %Inh [18]: 0% | %Inh [19]: 0% | %Inh [20]: 5%

Cl.Cl.NC[C@H](CC1CCCCC1)NC(=O)c1ccc(-c2ccnc3[nH]ccc23)s1 [GSK1581428]
%Inh ([1]; 1 µM): 75% | %Inh [2]: 0% | %Inh [3]: 0% | %Inh [4]: 8% | %Inh [5]: 0% | %Inh [6]: 5% | %Inh [7]: 61% | %Inh [8]: 0% | %Inh [9]: 0% | %Inh [10]: 13% | %Inh [11]: 2% | %Inh [12]: 94.1% | %Inh [13]: 93.4% | %Inh [14]: 98.1% | %Inh [15]: 37% | %Inh [16]: 77% | %Inh [17]: 72% | %Inh [18]: 0% | %Inh [19]: 89% | %Inh [20]: 0%

CC(=O)Nc1ccc(-c2cc3ncnc(SCC(=O)O)c3s2)cc1
%Inh [1, 21]: 44% | %Inh [2]: 15% | %Inh [3]: 3% | %Inh [4]: 8% | %Inh [5]: 2% | %Inh [6]: 0% | %Inh [7]: 4% | %Inh [8]: 30% | %Inh [9]: 27% | %Inh [10]: 0% | %Inh [11]: 0% | %Inh [12]: 0% | %Inh [13]: 28% | %Inh [14]: 16% | %Inh [15]: 7% | %Inh [16]: 2% | %Inh [17]: 0% | %Inh [18]: 22% | %Inh [19]: 0% | %Inh [20]: 0%
